# Like-named read-outs stand apart in the source and are kept apart here.
# Experiments:
# Set-up in all cases: species or system human, MV4-11 + K-562 + COLO205 + SK-N-BE2 + OVCAR-8
# [1] = tested on: MAPK10; settings: read-out: apparent Kd, n = 1
# [2] = tested on: MAPK11; settings: read-out: apparent Kd, n = 1
# [3] = tested on: MAPK14; settings: read-out: apparent Kd, n = 1
# [4] = tested on: MAPK8; settings: read-out: apparent Kd, n = 1
# [5] = tested on: MAPK9; settings: read-out: apparent Kd, n = 1
# [6] = tested on: NLK; settings: read-out: apparent Kd, n = 1
# [7] = tested on: PIP4K2C; settings: read-out: apparent Kd; compound concentrations:100 nM and 1000 nM (sheet 'Samples'); n = 1
# [8] = tested on: JAK2; settings: read-out: apparent Kd, compound concentrations: 100 nM and 1000 nM (sheet 'Samples'), n = 1
# [9] = tested on: MAPKAPK2; settings: read-out: apparent Kd, n = 1
# [10] = tested on: NUAK1; settings: read-out: apparent Kd; compound concentrations: 100 nM and 1000 nM (sheet 'Samples'), CATDS: 9.4194293053738595E-2; n = 1
# [11] = tested on: MAP2K5; settings: read-out: apparent Kd; compound concentrations:100 nM and 1000 nM (sheet 'Samples'); n = 1
# [12] = tested on: RIPK2; settings: read-out: apparent Kd; compound concentrations:100 nM and 1000 nM (sheet 'Samples'); n = 1
# [13] = tested on: MAP2K1; settings: read-out: apparent Kd; compound concentrations:100 nM and 1000 nM (sheet 'Samples'); n = 1
# [14] = tested on: PIK3C2A; settings: read-out: apparent Kd; compound concentrations:100 nM and 1000 nM (sheet 'Samples'); n = 1
# [15] = tested on: PIK3C3; settings: read-out: apparent Kd; compound concentrations:100 nM and 1000 nM (sheet 'Samples'); n = 1
# [16] = tested on: PIM2; settings: read-out: apparent Kd; compound concentrations:100 nM and 1000 nM (sheet 'Samples'); n = 1
# [17] = tested on: RIOK2; settings: read-out: apparent Kd; compound concentrations:100 nM and 1000 nM (sheet 'Samples'); n = 1
# [18] = tested on: MAP2K2; settings: read-out: apparent Kd; compound concentrations:100 nM and 1000 nM (sheet 'Samples'); n = 1
# [19] = tested on: NQO1; settings: read-out: apparent Kd; compound concentrations:100 nM and 1000 nM (sheet 'Samples'); n = 1
# [20] = tested on: PIK3CB; settings: read-out: apparent Kd; compound concentrations:100 nM and 1000 nM (sheet 'Samples'); n = 1
# [21] = tested on: PIK3CD; settings: read-out: apparent Kd; compound concentrations: 100 nM and 1000 nM (sheet 'Samples'), CATDS: 0.441724722045092; n = 1
# [22] = tested on: STK26; settings: read-out: apparent Kd; compound concentrations: 100 nM and 1000 nM (sheet 'Samples'), CATDS: 0.44700655759470098; n = 1
# [23] = compound concentrations:100 nM and 1000 nM (sheet 'Samples')
# [24] = compound concentrations: 100 nM and 1000 nM (sheet 'Samples'), CATDS: 1
compound,measurement,setting,value
CS(=O)(=O)CCCn1c(=O)c(Oc2ccc(F)cc2F)cc2cnc(NC3CCOCC3)nc21 [RO5033700-000],potency estimated from few doses,[1]; [23],93.9 nM
same,potency estimated from few doses,[2]; [23],630 nM
same,potency estimated from few doses,[3]; [23],7.7 nM
same,potency estimated from few doses,[4]; [23],466 nM
same,potency estimated from few doses,[5]; [23],110 nM
same,potency estimated from few doses,[6]; [23],202 nM
same,potency estimated from few doses,[7],796 nM
Cl.Nc1c(C(=O)c2cccc(C#CCN3CCOCC3)c2)cnn1-c1ccc(F)cc1 [RO1153320-001],potency estimated from few doses,[8]; CATDS: 0.47869568713999899,815 nM
same,potency estimated from few doses,"[2]; compound concentrations: 100 nM and 1000 nM (sheet 'Samples'), CATDS: 0.52328893159992096",682 nM
CN1CCN(CCc2cccc(C(=O)c3cnn(-c4ccc(F)cc4)c3N)c2)CC1.Cl [RO1160347-001],potency estimated from few doses,[2]; [24],1330 nM
O=c1c(Oc2ccc(F)cc2F)cc2cnc(NC3CCOCC3)nc2n1C1CCS(=O)(=O)CC1 [RO5036538-000],potency estimated from few doses,[8]; CATDS: 0.12292389109729,230 nM
same,potency estimated from few doses,"[1]; compound concentrations: 100 nM and 1000 nM (sheet 'Samples'), CATDS: 0.124709728908191",221 nM
same,potency estimated from few doses,"[2]; compound concentrations: 100 nM and 1000 nM (sheet 'Samples'), CATDS: 7.2010910388864605E-2",1420 nM
same,potency estimated from few doses,"[3]; compound concentrations: 100 nM and 1000 nM (sheet 'Samples'), CATDS: 0.47843238213420702",13.9 nM
same,potency estimated from few doses,"[4]; compound concentrations: 100 nM and 1000 nM (sheet 'Samples'), CATDS: 7.6573616533716707E-2",1060 nM
same,potency estimated from few doses,"[5]; compound concentrations: 100 nM and 1000 nM (sheet 'Samples'), CATDS: 9.6122690538123806E-2",462 nM
same,potency estimated from few doses,"[9]; compound concentrations: 100 nM and 1000 nM (sheet 'Samples'), CATDS: 0.314538074262177",28.2 nM
same,potency estimated from few doses,"[6]; compound concentrations: 100 nM and 1000 nM (sheet 'Samples'), CATDS: 8.6125216910038493E-2",667 nM
same,potency estimated from few doses,[10],493 nM
O=C(O)/C=C/C(=O)O.OCCCNc1nccc(-c2c(-c3ccc(F)cc3)nn3cc(C(F)(F)F)ccc23)n1 [GW569293E],potency estimated from few doses,"[1]; compound concentrations: 100 nM and 1000 nM (sheet 'Samples'), CATDS: 0.51132000357216201",1430 nM
same,potency estimated from few doses,"[3]; compound concentrations: 100 nM and 1000 nM (sheet 'Samples'), CATDS: 0.48917036256560797",1570 nM
COCCNC(=O)c1ccc(-c2cc(C(=O)NC3CC3)cc(F)c2C)cc1 [GW868318X],potency estimated from few doses,[2]; [23],108 nM
same,potency estimated from few doses,"[3]; compound concentrations: 100 nM and 1000 nM (sheet 'Samples'), CATDS: 0.55857087808569805",22.7 nM
same,potency estimated from few doses,[9]; [23],79.6 nM
CN(C)c1cc2c(Nc3ccc4c(cnn4Cc4ccccc4)c3)ncnc2cn1 [GW282974X],potency estimated from few doses,[11],1470 nM
same,potency estimated from few doses,[12],989 nM
O=C1NC(=O)C(c2ccc(Cl)cc2)=C1Nc1cccc(Cl)c1 [SB-317651],potency estimated from few doses,[13],1860 nM
same,potency estimated from few doses,[14],2450 nM
same,potency estimated from few doses,[15],1570 nM
same,potency estimated from few doses,[16],1320 nM
same,potency estimated from few doses,[17],1500 nM
CN(C)CC#Cc1cccc(C(=O)c2cnn(-c3ccc(F)cc3)c2N)c1.Cl [RO1154641-001],potency estimated from few doses,"[2]; compound concentrations: 100 nM and 1000 nM (sheet 'Samples'), CATDS: 0.57557980724534297",758 nM
same,potency estimated from few doses,"[3]; compound concentrations: 100 nM and 1000 nM (sheet 'Samples'), CATDS: 0.44196522207196598",1300 nM
Cc1c(Cn2c(C)nn3c(=O)cc(N4CCOC(C)C4)nc23)cccc1C(F)(F)F (stereo not drawn) [GSK2344444A],potency estimated from few doses,[13],2250 nM
same,potency estimated from few doses,[18],1810 nM
same,potency estimated from few doses,[19],1560 nM
same,potency estimated from few doses,[20],13.4 nM
same,potency estimated from few doses,[21],20 nM
Cl.Cn1c(=O)c(Oc2ccc(F)cc2F)cc2cnc(NCCS(C)(=O)=O)nc21 [RO3309294-001],potency estimated from few doses,[3]; [24],344 nM
Nc1c(C(=O)c2cccc(C#CCO)c2)cnn1-c1ccc(F)cc1 [RO1153836-000],potency estimated from few doses,[2]; [24],591 nM
CN1CCN(CC#Cc2cccc(C(=O)c3cnn(-c4ccc(F)cc4)c3N)c2)CC1.Cl [RO1154309-001],potency estimated from few doses,"[2]; compound concentrations: 100 nM and 1000 nM (sheet 'Samples'), CATDS: 0.56724832291410499",811 nM
same,potency estimated from few doses,[22],1310 nM
Cc1ccc(NC(=O)c2ccnc(N3CCCCC3)c2)cc1-c1ccc(C(=O)NCC2CC2)cc1 [GW775610X],potency estimated from few doses,[2]; [23],309 nM
same,potency estimated from few doses,[3]; [23],199 nM
same,potency estimated from few doses,[9]; [23],107 nM
